This is a sample that favours compounds with a hit; in the whole collection about 5% have one here.
SENP7 block = inhibitors of human SENP7 protease; Q9BQF6; recombinant SENP7, Z-RLRGG-aminoluciferin luminescence, 40 min; inhibition, % at 5 µM; hit rate 1.5% among 330,000; AID 434973;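 active = inhibition above about 50% at the single test dose, limit read from the data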;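 also: plate controls were DMSO with enzyme for no effect and no enzyme buffer wells for full effect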
Target sequence (Q9BQF6 706-1050 limits assumed): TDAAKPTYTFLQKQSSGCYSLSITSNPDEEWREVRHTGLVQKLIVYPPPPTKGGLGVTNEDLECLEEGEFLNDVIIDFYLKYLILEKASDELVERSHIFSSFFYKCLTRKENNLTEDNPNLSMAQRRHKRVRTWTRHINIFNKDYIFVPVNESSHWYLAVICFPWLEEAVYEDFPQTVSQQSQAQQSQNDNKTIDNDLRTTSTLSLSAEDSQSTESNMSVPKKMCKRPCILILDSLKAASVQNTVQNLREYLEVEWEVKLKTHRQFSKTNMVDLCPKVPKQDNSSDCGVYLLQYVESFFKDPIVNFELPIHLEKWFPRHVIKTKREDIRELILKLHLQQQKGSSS
SENP8 block-1 = SENP8 (human) protease inhibition | recombinant SENP8, Nedd8 substrate fluorescence | inhibition, % at 20 µM | hit rate 0.64% among 360,000; in the data active = inhibition mostly above about 40%, no sharp cut-off; inactive = mostly below about 27%
Target sequence (Q96LD8 whole entry, looked up): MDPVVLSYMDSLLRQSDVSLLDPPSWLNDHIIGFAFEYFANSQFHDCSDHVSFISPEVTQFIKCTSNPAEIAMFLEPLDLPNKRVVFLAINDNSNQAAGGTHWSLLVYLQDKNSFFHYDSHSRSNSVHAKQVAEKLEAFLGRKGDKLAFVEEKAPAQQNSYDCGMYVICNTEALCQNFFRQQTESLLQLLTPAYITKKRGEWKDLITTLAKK
SENP8 block-2 = inhibitors of human SENP8 protease; Q96LD8; purified SENP8, Z-RLRGG-aminoluciferin cleavage, luminescence; inhibition, % at 10 µM; hit rate 1.2% among 330,000; AID 2540; in the data active = inhibition above about 50%
EBI2 block = blocks human EBI2 receptor beta-arrestin signaling; P32249; EBI2 beta-arrestin recruitment, luminescence, 7a,25-OHC stimulated; inhibition, % at 5 µM; hit rate 0.81% among 360,000; AID 651636; in the data active = inhibition above about 38%;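 also: enzyme fragment complementation signal reports receptor beta-arrestin coupling in cells; 0% = agonist plus DMSO wells and 100% = wells without agonist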
AHR activator = activates the human aryl hydrocarbon receptor; P35869; AHR-responsive luciferase reporter cells, luminescence; activation, % at 5 µM; hit rate 2.5% among 320,000; AID 2796; in the data active = activation above about 47%;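 also: 0% = vehicle wells and 100% = reference agonist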
SENP6 block = blocks the human protease SENP6; Q9GZR1; Recombinant SENP6 catalytic domain, aminoluciferin luminescence; inhibition, % at 10 µM; hit rate 1.8% among 330,000;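 active = inhibition above about 50% at the single tested dose, limit read from the data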;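 also: plate controls were DMSO wells with enzyme for no effect and DMSO wells lacking enzyme for full effect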
* hit, by the source's call; x = no result shown.

SMILES | SENP7 block | SENP8 block-1 | SENP8 block-2 | EBI2 block | AHR activator | SENP6 block
C=CCNc1nc(N)c(C(=C(C#N)C#N)c2ccc(Br)cc2)s1 | -6 | -368 | -6 | 5 | 57* | -20
COc1ccccc1C=NNC(=O)NN=Cc1ccccc1OC | x | 11 | x | 2 | x | x
Fc1ccc(-c2nn3c(C4COc5ccccc5O4)nnc3s2)cc1 (stereo unspecified) | -3 | 12 | 1 | -2 | 8 | 3
O=C(Nc1ccccc1O)c1cccc(NC(=O)c2ccco2)c1 | 1 | 12 | -7 | 2 | 54* | -7
O=C1C(Cl)=C(NCCCO)C(=O)c2ccccc21 | 41 | 83* | 28 | -3 | 16 | 41
O=C(Nc1ccc2c(c1)OCO2)c1cccc(S(=O)(=O)N2CCCC2)c1 | 5 | 10 | 4 | 3 | 107* | -3
O=[N+]([O-])c1ccc(N2CCN(S(=O)(=O)c3ccc(Cl)cc3)CC2)cc1NCc1cccnc1 | 11 | 39 | 6 | 10 | 3 | 0
CSc1nc2ccc(NC(=O)c3ccc(=O)[nH]c3)cc2s1 | 6 | -4 | -8 | 4 | 4 | 6
CCOC(=O)C1CCCN(CC(=O)c2c[nH]c3ccc(C)cc23)C1 (stereo unspecified) | 1 | x | -5 | x | 7 | -8
Nc1ccc(N=Nc2ccccc2)c2ccccc12 | 11 | 24 | -8 | -5 | 55* | -3
Cc1ccccc1N1CCN(c2ccc(NC(=O)C3CCCCC3C(=O)O)cc2)CC1 (stereo unspecified) | 9 | 9 | 4 | 1 | -1 | -1
CCN(C(=O)/C=C/c1ccc2c(c1)OCO2)c1ccccc1 | -2 | -15 | 2 | 1 | 70* | 7
COc1cc(OC)cc(C(=O)Nc2cc(NC(=O)c3ccco3)ccc2OC)c1 | -3 | -13 | 4 | 3 | 55* | -9
Cc1cc(Nc2cccc(Cl)c2)nc(N2CCOCC2)n1 | -2 | -2 | -2 | -3 | 52* | 15
COc1ccc2c(c1)O/C(=C\c1sccc1C)C2=O | 71* | -86 | 50 | 7 | 7 | 79*
O=C(Nc1cccc(Cl)c1)Nc1sccc1-c1nc2ccccc2s1 | 12 | -178 | -14 | -4 | 49* | -5
Cc1ccc(NC(=O)c2cccc(Cl)c2)nc1 | 21 | 18 | -4 | 3 | 7 | 16
Nc1c(-c2ccc(Cl)cc2)cnn1-c1cc(C(F)(F)F)cc(C(F)(F)F)c1 | 1 | -1 | 1 | -6 | 1 | -9
CCc1ccc(C(=O)/C=C/Nc2ccc(S(=O)(=O)Nc3cnc4ccccc4n3)cc2)cc1 | 1 | -495 | -11 | -2 | -2 | -1
CC(C)[C@H](NC(=O)OCc1ccccc1)C(=O)N[C@@H](Cc1c[nH]c2ccccc12)C(=O)O | 2 | 8 | -2 | -4 | 5 | 5
CN1C(=O)c2ccc(C(=O)Nc3ccccc3O)cc2C1=O | 8 | 21 | -9 | 7 | 56* | 21
Cc1ccc(S(=O)(=O)Nc2c(O)ccc3ccccc23)cc1 | 0 | -297 | 7 | -8 | 54* | 11
CC(=O)Nc1cccc(-c2cn3ccccc3n2)c1 | -3 | -288 | -11 | -5 | 61* | -12
COc1ccc(C(c2nnnn2C(C)(C)C)N2CCN(C/C=C/c3ccccc3)CC2)cc1 (stereo unspecified) | x | 12 | x | 37 | x | x
O=C1c2ccccc2C(=O)N1CC(O)COc1cccc2ccccc12 (stereo unspecified) | x | -4 | x | -9 | x | x
SMILES | SENP7 block | SENP8 block-1 | SENP8 block-2 | EBI2 block | AHR activator | SENP6 block
COc1ccc(-c2oc3c(OC)c(OC)c(OC)c(O)c3c(=O)c2OC)cc1OC | -4 | -3 | -2 | 2 | 35 | 0
Nc1ccccc1SCc1ccccc1Cl | -2 | 21 | -6 | 6 | 67* | -13
CCOC(=O)CC1CCCCN1Cc1cn[nH]c1-c1ccc(F)cc1F (stereo unspecified) | 7 | 9 | 0 | -5 | 0 | -2
O=C(CSc1nnc2c3ccccc3c3ccccc3c2n1)Nc1ccccc1 | -3 | x | -15 | x | 47* | 0
Cc1occc1C(=O)N/N=C/c1ccc2c(c1)OCO2 | 99* | 3 | 96* | -2 | 40 | 100*
CCOc1ccccc1NC(=O)N1CCc2ccccc2C1 | -2 | 13 | 4 | 5 | 68* | -3
CCCC(=O)Nc1sc(C)c(-c2ccc(OC)cc2)c1C#N | 2 | -259 | 1 | -12 | 1 | 11
COc1cccc2c1oc1c(SCc3nc4ccccc4[nH]3)nc(C)nc12 | 4 | -261 | -1 | 22 | 59* | 0
CCC1(C(=O)OC)CCc2c(cc(OC)c3ccccc23)C1=O (stereo unspecified) | 7 | -471 | 7 | 9 | 54* | -11
CCOC(=O)c1c(C)n(C)c2cc(-c3cccc(C(F)(F)F)c3)c(O)cc12 | -5 | -253 | 3 | 2 | 49* | 13
COC(=O)/C=C/c1c(C)nc(NCc2ccccc2)nc1Cl | -1 | -222 | -4 | 7 | 3 | -5
CCOC(=O)c1sc(N/N=C/c2ccccc2)nc1C | -3 | -413 | -16 | 32 | 61* | 17
CC(NC(=O)c1cc(-c2ccccn2)nc2ccc(Cl)cc12)C1CCCO1 (stereo unspecified) | 4 | -8 | -6 | -32 | 52* | -14
Cc1cc(NC(=O)c2cccc(Cl)c2)n[nH]1 | 24 | 10 | 23 | 4 | 71* | 33
Nc1ccn([C@@H]2O[C@H](CNCc3cc(Cl)ccc3OCc3ccc(Cl)cc3)[C@@H](O)[C@H]2O)c(=O)n1 | x | 7 | x | 6 | x | x
Cc1nc2ccccn2c1C(=O)NN=C1C2CC3CC(C2)CC1C3 | 12 | 9 | -3 | -9 | 48* | 1
O=C(NCCS(=O)(=O)N1CCN(c2ccccc2)CC1)c1cccs1 | -1 | 7 | 11 | -1 | -1 | 0
COc1ccc(-n2c(COc3ccc(C)cc3)nnc2SCC(N)=O)cc1 | 2 | 22 | -3 | -6 | 3 | -7
Cn1ccnc1CC(O)(c1ccccc1)c1ccccc1 | 1 | 17 | -6 | -2 | -1 | 12
CCCOP(=O)(OCCC)C(Nc1ccc(C(C)C)cc1)c1ccc([N+](=O)[O-])cc1 (stereo unspecified) | -1 | 14 | -3 | 22 | 60* | 0
O=C1/C(=C/c2cccnc2)SC(=S)N1CC1CCCO1 (stereo unspecified) | 6 | 13 | -1 | -10 | 2 | 3
CC(=O)NNC(=O)c1[nH]c2ccc(Cl)cc2c1-c1ccccc1 | 8 | -19 | 5 | 13 | 9 | -26
CSc1ccc(/C=N\NC(=O)CNc2ccc(C)cc2)cc1 | 0 | 8 | 2 | 32 | 21 | 1
COC(=O)[C@]12CCCCC=C1N(CCc1ccc(OC)c(OC)c1)C(=O)[C@H](CC(=O)N1CCCCC1)C2 | x | 19 | x | 7 | x | x
Cc1cc(C)cc(OCC(=O)OCC(=O)NC2CCCCCCC2)c1 | 0 | -2 | -5 | -8 | -2 | -13
O=C(NCc1ccncc1)Nc1ccc(Cl)cc1Cl | -10 | 18 | -13 | -2 | 49* | -20
Cc1cccc(OCC(=O)O/N=C(\N)c2ccccn2)c1C | 5 | 16 | -5 | -6 | 2 | 47

Screens as filed in PubChem BioAssay.
